In the library only some 28% were active in any assay of this set; here they are far more common.
CYP2C9 act – CYP2C9 (human) activation; recombinant CYP2C9, luciferin-H conversion, luminescence; active compounds read high; factor 1 = untreated enzyme, 0 = blocked; activation factor at 5 µM; 1.4% of 96,000 active; P11712;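 active = activation factor of 2 or more for CYP2C9 at a 5 µM dose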;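 also: 0 = sulfaphenazole-blocked wells and 1 = vehicle-only wells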
PLK1 kinase inh – inhibitors of human PLK1 kinase | P53350 | recombinant PLK1 kinase, TR-FRET peptide phosphorylation | inhibition, % at 10 µM | 0.53% of 97,000 active | AID 619;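 active = inhibition of 50% or more in the single-concentration screen; inactive = inhibition below 50%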;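 also: 0% = DMSO max control and 100% = H-89 dihydrochloride min control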
CYP2C19 inh – inhibitors of human CYP2C19; P33261; inhibition, % at 5 µM; CYP2C19 Supersomes, luciferin-H EGE luminescence, 30 min; 21% of 96,000 active;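 active = CYP2C19 inhibition above a set limit at 5 µM in the primary screen, cut at about 50% in these data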;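 also: plate controls were negative control wells for no effect and 2.5 mM tranylcypromine positive control for full effect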
Target sequence (P33261 whole entry, looked up): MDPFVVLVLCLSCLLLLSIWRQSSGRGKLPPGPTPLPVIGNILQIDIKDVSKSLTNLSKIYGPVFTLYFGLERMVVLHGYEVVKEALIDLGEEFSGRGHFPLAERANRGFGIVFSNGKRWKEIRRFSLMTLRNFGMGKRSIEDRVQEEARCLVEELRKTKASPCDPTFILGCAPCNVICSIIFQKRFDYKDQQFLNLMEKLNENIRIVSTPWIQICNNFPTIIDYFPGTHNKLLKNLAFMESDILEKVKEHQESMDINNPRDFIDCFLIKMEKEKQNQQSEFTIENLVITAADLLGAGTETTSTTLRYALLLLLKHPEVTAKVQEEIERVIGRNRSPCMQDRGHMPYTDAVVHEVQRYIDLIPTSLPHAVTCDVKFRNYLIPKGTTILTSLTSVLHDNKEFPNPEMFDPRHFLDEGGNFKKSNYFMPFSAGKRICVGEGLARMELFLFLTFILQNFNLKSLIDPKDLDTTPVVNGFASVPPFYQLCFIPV
PLK1 PBD inh – Plk1 (human) PBD binding inhibition; inhibition, %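 (tested at about 20 µM)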; 0.13% of 97,000 active; AID 693; P53350; Plk1 PBD phosphopeptide binding, fluorescence polarization; in the data active = inhibition above about 34%, passing the limit was not always enough
CYP2C19 activ – increases human CYP2C19 enzyme activity | activation factor at 5 µM | 96,000 tested, under 10 active | P33261 | recombinant CYP2C19, luciferin-H EGE luminescence; active compounds read high; 0 = fully inhibited enzyme, 1 = untreated enzyme;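 active = activation factor of at least 2 at 5 µM in the primary screen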;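 also: 0 = wells with 2.5 mM tranylcypromine and 1 = vehicle-only wells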
CYP2C9 inhib – inhibitors of human CYP2C9. P11712. CYP2C9 Supersomes, luciferin-H conversion, luminescence. inhibition, % at 5 µM. 20% of 96,000 active. AID 777;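 active = blocking of liver enzyme CYP2C9 beyond about 50% at 5 µM, limit read from the data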
An asterisk follows results filed as active; · = not tested or not shown.

SMILES	CYP2C9 act	PLK1 kinase inh	CYP2C19 inh	PLK1 PBD inh	CYP2C19 activ	CYP2C9 inhib
O=C(CN(c1ccc(Cl)cc1)S(=O)(=O)c1ccccc1)N/N=C/c1ccco1	0.2	-13	98*	22	0	82*
CN1c2ccccc2C(O)=C(C(=S)Nc2ccc(Cl)cc2)S1(=O)=O	0	-18	1	11	1	97*
O=S(=O)(NCc1ccco1)c1cccc(S(=O)(=O)N2CCCCC2)c1	0.9	·	35	·	0.6	9
CC(=O)C1=C(O)C(=O)N(CC(=O)O)C1c1ccccc1Cl (stereo not given)	1	-15	-5	15	1	1
CC1CCC(NC(=O)COc2ccccc2C(N)=O)CC1 (stereo not given)	1.1	-3	21	-1	0.8	-8
CC(C)(C)NC(=O)CN(C(=O)CNC(=O)c1cccs1)c1ccc2c(c1)OCCO2	0.2	-9	14	-22	0.9	80*
CCn1c(SCC(=O)Nc2ccc3c(c2)c2ccccc2n3CC)nnc1-c1cnccn1	1.4	·	53*	·	0.5	-44
Cc1nnc(NC(=O)CSc2nccn2C)s1	·	-5	·	-3	·	·
O=C(O)C1CCN(C(=O)COc2ccc3c4c(c(=O)oc3c2)CCC4)CC1	1.1	-13	8	-31	0.9	-5
CCOc1cc(CNc2ccc3cn[nH]c3c2)ccc1OC	0.3	9	88*	2	0.1	75*
CCc1nc(SCC(=O)N2CC(=O)Nc3ccccc32)c2c(C)c(C)sc2n1	0.9	-3	4	-30	1	14
Cc1nc2nc3c(cn2n1)C(=O)CC(C)(C)C3	1.4	-3	8	1	0.9	-36
COCCOC(=O)c1c(C)oc2ccc(OC(=O)c3c(OC)cccc3OC)cc12	0	-19	93*	1	0.1	96*
c1csc(Cn2c(-c3cccs3)nc3ccccc32)c1	0.1	2	87*	-5	0.1	94*
c1ccc(-c2nnc(-c3ccco3)n2-c2ccccc2)cc1	·	-6	·	-12	·	·
CCC(C)NC(=O)CSc1ccc(Cl)cc1 (stereo not given)	·	-8	·	9	·	·
COc1ccccc1NC(=O)c1oc2ccc(C)cc2c1C	2*	-3	4	-24	1	-103
COc1ccc(C2OC(=O)c3ccccc3S2)cc1 (stereo not given)	1	-17	30	-10	0.7	3
COc1ccccc1-n1nnnc1SCC(=O)Nc1cc(C)on1	1.1	-8	65*	-11	0.3	-14
O=C(NCc1nnc(SC/C=C/c2ccccc2)o1)c1ccco1	0.5	-34	47	2	0.5	50
Cc1ccc(SCc2nc(-c3ccccc3)no2)cc1	0.5	-8	86*	-8	0.1	51*
Cc1ccccc1-c1nc(CN2CCC(C(=O)NCCCN3CC(C)CC(C)C3)CC2)c(C)o1 (stereo not given)	1.1	-9	-12	14	1.1	-9
Cc1ccc(CN(c2ccc(C(=O)N3CCOCC3)cc2)S(C)(=O)=O)cc1	0.9	·	13	·	0.9	15
CCc1c(C)nc(/N=C(/NC(=O)c2ccccc2)Nc2ccccc2OC)[nH]c1=O	·	-7	·	-6	·	·
Cc1sc(NC(=O)CSc2nnc(-c3ccc(F)cc3)o2)c(C#N)c1C	0.3	-11	70*	-23	0.3	72*
SMILES	CYP2C9 act	PLK1 kinase inh	CYP2C19 inh	PLK1 PBD inh	CYP2C19 activ	CYP2C9 inhib
CCN(CC)CCNC(=O)CCCNC(=O)Cn1cnc2sc(C)c(C)c2c1=O	1.1	-12	-18	4	1.2	-5
Cn1cccc1Cc1nnc(SCC(=O)Nc2ccc(Cl)cc2)n1-c1ccc(F)cc1	0.4	·	54*	·	0.5	58*
COc1ccc(Cn2nnnc2C(c2cc3cc(C)ccc3[nH]c2=O)N2CCOCC2)cc1 (stereo not given)	1	-8	-6	-20	1.1	5
CCOC(=O)c1cnn(-c2ccccc2)c1-n1cccc1C(=O)C(=O)Nc1ccc(OC)cc1	0.2	-2	30	-21	0.7	80*
CCOC(=O)c1sc2nc(C)n(CC(=O)NCC3CCCO3)c(=O)c2c1C (stereo not given)	0.8	9	9	23	0.9	21
Cc1ccc(C)c(S(=O)(=O)C(C#N)c2nc3ccccc3nc2N2CC(C)OC(C)C2)c1 (stereo not given)	0	-15	52*	-4	0.5	99*

High-throughput results deposited in PubChem BioAssay by several laboratories.
